The panel holds about 83,000 compounds, 20% with a hit somewhere; the sample as a whole holds those more often.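 Percent growth is the endpoint: 0 to 100 indicates growth inhibition (40 means 60% inhibition), 0 means no net growth, and negative values indicate cell death.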 Unmarked numbers belong to inactive results. The source made the active and inactive calls. Rule for the calls: active = growth percent below 10; inactive = the rest.
What was measured:
Experiment in all cases: NCI-60 one-dose screen, 48 h (100 = growth as untreated, 0 = no growth, -100 = all killed)
Details in all cases: 10 µM
SK-MEL-2 melanoma = test system: SK-MEL-2 melanoma
EKVX NSCLC = test system: EKVX NSCLC
SN12C renal = test system: SN12C renal
UO-31 renal = test system: UO-31 renal
TK-10 renal = test system: TK-10 renal
ACHN renal = test system: ACHN renal
CAKI-1 renal = test system: CAKI-1 renal
A498 renal = test system: A498 renal
CCRF-CEM leukemia = test system: CCRF-CEM leukemia
MOLT-4 leukemia = test system: MOLT-4 leukemia

SMILES	growth (SK-MEL-2 melanoma)	growth (EKVX NSCLC)	growth (SN12C renal)	growth (UO-31 renal)	growth (TK-10 renal)	growth (ACHN renal)	growth (CAKI-1 renal)	growth (A498 renal)	growth (CCRF-CEM leukemia)	growth (MOLT-4 leukemia)
COc1ccsc1/C=N/NC(=O)c1[nH]c2ccc(Br)cc2c1-c1ccccc1	20.7%	15.2%	-3.76% (active)	11.4%	16.1%	-0.91% (active)	3.46% (active)	20.3%	-12.5% (active)	-11.4% (active)
CC[C@]12C=CCN3CC[C@@]4(c5cc(C#CCNc6ccc(C)c(Nc7nccc(-c8cccnc8)n7)c6)c(OC)cc5N(C)[C@H]4[C@@](O)(C(=O)OC)[C@@H]1OC(C)=O)C32 (stereo not given in full)	61.7%	55.9%	45.3%	46.9%	88%	51.4%	40.4%	68.1%	18.8%	37.9%
O=c1c2ccccc2nc(COc2ccccc2)n1/N=C/c1ccc(N2CCCC2)cc1	104%	88%	88.7%	69.8%	99.5%	92.3%	91.5%	109%	78.2%	78.1%
CNCc1cccc2c1OCCCCCC[C@@](C)(O)CC1(CC1)S(=O)(=O)c1ccc(cc1)-c1cnc(N)c(n1)C(=O)N2	-98.7% (active)	-97.4% (active)	-93.9% (active)	-96.8% (active)	-92% (active)	-100% (active)	-94.6% (active)	-94.5% (active)	-6.39% (active)	-44.5% (active)
CC(C)CCSc1nc(NC2CC2)c(C#N)c(-c2ccc(C(C)C)cc2)n1	98.9%	96.5%	106%	103%	99.4%	108%	99.3%	109%	95.4%	98.9%
CN1C(=O)/C(=C/c2ccc3ncsc3c2)NC1=NC12CC3CC(CC(O)(C3)C1)C2	-82.3% (active)	12.3%	4.63% (active)	-0.057% (active)	39.2%	0.736% (active)	8.2% (active)	-10.5% (active)	5.06% (active)	4.59% (active)
O=C(NO)c1ccc(CNC(=O)[C@H]2Cc3c([nH]c4ccccc34)[C@H](c3ccc(Cl)cc3)N2)cc1	-21.5% (active)	25%	15.1%	21.8%	4.19% (active)	28.6%	29%	-6.62% (active)	17.4%	5.97% (active)
Cc1cc(=O)oc2cc(OCCCCOc3ccc(/C=C/C(=O)Nc4ccc(F)c(Cl)c4)cc3)ccc12	117%	96.4%	96.4%	86.1%	112%	107%	96%	108%	92.7%	93.5%
O=C(c1ccc(O)cc1)C1[C@H](c2ccc(Br)cc2)[C@@H](c2ccccc2)NC12C(=O)Nc1ccc(Br)cc12 (stereo not given in full)	-21.1% (active)	6.1% (active)	-83.5% (active)	-27.3% (active)	-5.38% (active)	2.27% (active)	3.36% (active)	10.9%	19.7%	12.4%
C=C1CCC2C3(C)COC(c4c(F)cccc4F)OC3CCC2(C)C1CC(O)C1=CCOC1=O (stereo not given)	52.4%	85.7%	34.9%	50%	105%	3.02% (active)	72.5%	134%	17.7%	53.7%
Cc1ccc(/C(N)=N/c2sc(-c3ccccc3)nc2-c2ccccc2)cc1	90.7%	74.2%	77.8%	69.9%	100%	76.3%	59.8%	91.1%	26.7%	51.5%
CC(C)(C)c1ccc(NCc2cn(-c3ccc(C(=O)O)cc3)nc2-c2ccc(C#N)cc2)cc1	53.1%	-36.7% (active)	16.1%	35.7%	86.3%	27%	34.4%	58.2%	16.3%	8.13% (active)
O=c1[nH]c2ccccc2cc1CSc1ccc(Nc2nccc(-c3ccc(Cl)cc3)n2)cc1	4.31% (active)	-49.6% (active)	-47.7% (active)	-70.4% (active)	-64.2% (active)	-89.9% (active)	-83.5% (active)	-65.3% (active)	57.1%	59.8%
CS(=O)(=O)Nc1ccc(-c2ccc3c(c2)ncn3-c2ccc(NC(=O)Nc3ccc(Br)cc3)cc2)cc1	-52.1% (active)	-0.46% (active)	14.2%	2.62% (active)	25.7%	4.12% (active)	2.14% (active)	-17% (active)	-14.9% (active)	-18.4% (active)
N#Cc1ccc(-c2nn(-c3ccc(C(=O)O)cc3)cc2CNc2cccc(Br)c2)cc1	71.7%	65.9%	59.2%	60.5%	102%	66.8%	73.4%	94.5%	23.7%	23.9%
O=C(NO)c1ccc(CNc2nc(-c3ccccc3)c3ccccc3n2)cc1	-20.4% (active)	15.6%	-0.363% (active)	-18.8% (active)	-17.2% (active)	-74.2% (active)	-4.81% (active)	-42.4% (active)	15%	12.3%
CN1CCN(c2ccc(C(=O)/C=C/c3cc(Br)ccc3F)cc2)CC1	107%	55.7%	38.2%	44.2%	88.6%	63.7%	50%	107%	-11.4% (active)	24%
CC1=C2C(=C[C@@](C)(CO)[C@@H]2O)/C(=N\N)[C@](C)(O)C12CC2	-100% (active)	-44.2% (active)	0.386% (active)	-29.2% (active)	1.74% (active)	-18.6% (active)	1.03% (active)	-27.8% (active)	18.8%	3.48% (active)
CC(=O)Nc1ccc(-n2cnc3cc(-c4ccc(O)cc4)ccc32)cc1C	19.9%	61.6%	40.4%	35.5%	73.9%	43.1%	44.2%	92.1%	65.1%	64.7%
CCCSc1nc(NC2CC2)c(C#N)c(-c2ccc(OC)cc2)n1	118%	101%	91.9%	93.6%	106%	85.2%	86.9%	100%	97.1%	100%
O=C(CNc1nc(-c2ccccc2)cs1)Nc1ccc(Cl)cc1	-84.1% (active)	-95.3% (active)	-97.2% (active)	-99.8% (active)	-93.9% (active)	-100% (active)	-82.4% (active)	-93.4% (active)	12.3%	-26.5% (active)
CN1C(=O)N(C)C2SC(N/N=C/c3ccc(F)cc3)=NC21 (stereo not given)	26.5%	77.2%	52.5%	47.7%	72.4%	60.1%	46.3%	57.6%	40.3%	45.4%
N#Cc1c(-c2ccc(F)cc2)nc(SCc2ccc(F)cc2)nc1N1CCOCC1	78.7%	60.1%	72.9%	86%	77.6%	46.7%	30.7%	71.9%	87.1%	91.6%
O/N=C(\CSc1nnc(-c2c[nH]c3ccccc23)n1-c1ccccc1)c1ccc(Cl)cc1	20.1%	2.05% (active)	-16.2% (active)	34.4%	-23.2% (active)	3.34% (active)	-10.7% (active)	83.7%	-5.19% (active)	-7.37% (active)
COc1ccc2[nH]cc(/C=N/Nc3ccc(Br)cn3)c2c1	73.5%	22.9%	23.7%	11%	54%	26.7%	30.9%	50.7%	11.2%	24.6%
O=C(c1ccc(Cl)cc1)C1[C@H](c2ccc(Br)cc2)[C@@H](c2ccccc2)NC12C(=O)Nc1ccc(Cl)cc12 (stereo not given in full)	-77.7% (active)	-47.8% (active)	-92.5% (active)	-29.2% (active)	-17.4% (active)	-17.2% (active)	-92.7% (active)	-16.9% (active)	-17% (active)	-28.8% (active)
CN1C(=O)N(C)C2SC(N/N=C/c3cccs3)=NC21 (stereo not given)	9.78% (active)	56.2%	26.5%	40.3%	63.7%	38.8%	20.8%	65.6%	20.3%	33.4%
